29 compounds from PubChem BioAssay (NCI) can be followed below.

The panel holds about 83,000 compounds, 20% with a hit somewhere; the sample as a whole holds those more often.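 Results are percent growth after 48 hours of single-concentration exposure. 100 means growth as in untreated cells, lower positive values show inhibition; negative values down to -100 show cell death.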 A number with no mark means an inactive call. The source made the active and inactive calls. Rule for the calls: active = growth percent below 10; inactive = the rest.

For the experiment, the system named is HL-60(TB) leukemia. The experiment in a line: NCI-60 one-dose screen, 48 h (100 = growth as untreated, 0 = no growth, -100 = all killed). The conditions noted are these: 10 µM unless noted.
With `CO[C@H]1/C=C/O[C@@]2(C)Oc3c(C)c(O)c4c(O)c(c(/C=N/N5C(C)CN(Cc6ccccc6)CC5C)c(O)c4c3C2=O)NC(=O)/C(C)=C\C=C\[C@H](C)[C@H](O)[C@@H](C)[C@@H](O)[C@@H](C)[C@H](OC(C)=O)[C@@H]1C` (some centres undefined), the growth is 161%. The result for `OCC1OC(n2cnc3c(N/N=C\c4ccccn4)ncnc32)C(O)C1O` (centres undefined) reads 6.17% (active); that for `N=C(N)c1ccc(-c2ccc(-c3ccccc3)s2)cc1`, -34.2% (active). Under `COc1ccc2[nH]c(-c3ccc(Cl)cc3)cc(=O)c2c1` stands 75.7%; under `O[C@H]1[C@H]2c3cc4c(cc3CN3CCC(=C[C@@H]1O)[C@H]23)OCO4`, 5.02% (active). As to `C=C(C)[C@@H]1CC[C@]2(C(=O)N3CCN(C)CC3)CC[C@]3(C)[C@H](CC[C@@H]4[C@@]5(C)C/C(=C/c6ccncc6)C(=O)C(C)(C)[C@@H]5CC[C@]43C)[C@@H]12`, the growth was -21.7% (active). With `Clc1ccc([C@@H]2C[C@@H]3Cc4cc(Br)c5ccccc5c4N2O3)c(Cl)c1`, the growth is 54.3%. Turning to `COc1cc(/C=C/c2cn[nH]c2-c2ccc(C)cc2)cc(OC)c1OC`, the growth was 4.76% (active).

Take `Cc1ccc(-n2c3c(c(-c4ccccc4)c2-c2ccccc2)C2=NCCN2C=N3)cc1`: the growth is 98.5%. With `COC(=O)C1CCc2sc3ncnc(Nc4cn[nH]c4C(=O)Nc4ccc(CN5CCN(C)CC5)cc4)c3c21` (centres undefined), the growth is -28.8% (active). Under `O=c1[nH]c(CN2CCN(c3ccccc3)CC2)nc2c(Br)cc(Br)cc12` stands 99.2%; under `CC[C@H](C)[C@@H]1NC(=O)[C@H]([C@@H](C)O)NC(=O)C(Cc2ccccc2)NC(=O)[C@@H]2CCCN2C(=O)C(C(C)C)NC(=O)C(Cc2ccccc2)NC(=O)CNC(=O)[C@@H]2CCCN2C1=O` (some centres undefined), 5.19% (active); under `N#Cc1cc2[nH]c3ccc(OC(F)(F)F)cc3c2oc1=O`, 99.8%. Turning to `Oc1ccccc1/C=N\Nc1ccccc1`, the growth was 16.5%. Under `CN1CCN(c2ccc3nc(-c4[nH]ncc4Nc4ncnc5[nH]ccc45)[nH]c3c2)CC1` stands -28.6% (active); under `O=c1c2c(=NCCN3CCCC3)cc3c(=O)n(CCCN4CCOCC4)c(=O)c4c(-c5ccc(CN6CCCC6)cc5)cc(c(O)n1CCCN1CCOCC1)c2c4-3`, -36.5% (active). Under `CC(C)(C)c1ccc(O)c(C2CCCCC2)c1` stands 67.4%; under `COc1cc(C2CC(c3ccc(C)cc3)=NN2C=O)ccc1Oc1nc2c(c(=O)n(C)c(=O)n2C)n1C` (centres undefined), 111%. As for `Nc1cc2nc3ccccc3oc-2cc1=O`, the growth was 16.2%. Under `Cc1cccc2c(=O)c3c(sc12)c(NCCCNCCO)nc1ccccc13` stands 14.6%.

For `COc1cccc(/C=C2\CCc3ccccc3C2=O)c1`, the growth was 63.2%. The result for `CCC1S/C(=N\N=C(\C)c2cc3cc(Cl)ccc3o2)N(c2ccccc2)C1=O` (centres undefined) reads 103%; that for `CCC(C)C(N)C(=O)NC(CC(C)C)C(=O)N1CCCC1C(=O)NC(Cc1c[nH]c2ccccc12)C(=O)NC(CCCCN)C(=O)NC(Cc1c[nH]c2ccccc12)C(=O)N1CCCC1C(=O)NC(Cc1c[nH]c2ccccc12)C(=O)NC(Cc1c[nH]c2ccccc12)C(=O)N1CCCC1C(=O)NC(Cc1c[nH]c2ccccc12)C(=O)NC(CCCNC(=N)N)C(=O)NC(CCCNC(=N)N)C(N)=O` (centres undefined), -2.6% (active); that for `COc1cc(OC)c2c(=O)c3c(CC=C(C)C)cc(OC)c(O)c3oc2c1`, 96.7%.

With `CCOC(=O)N1CCN(c2nc(Nc3cc(C)[nH]n3)c3ccccc3n2)CC1`, the growth is 26.3%. Take `CN(C)c1ccc(CNC(C(=O)c2ccccc2)c2ccccc2)cc1` (centres undefined): the growth is 97.1%. Take `CCn1c(SCCc2ccccc2)nnc1-c1nn(-c2ccc(Cl)cc2Cl)c(-c2ccc(Cl)cc2)c1C`: the growth is 67.8%. As for `OCc1cn(-c2ccc(Cl)cc2)nc1-c1ccc(O)cc1`, the growth was 51.7%. Under `COC(=O)c1cc2c3c(cc(O)c2[nH]1)N(C(=O)C1Cc2cc(OC)c(OC)c(OC)c2N1)CC3CCl` (centres undefined) stands -5.77% (active).
